# About 83,000 compounds went through this panel and 20% of them were active in at least one assay; those are over-represented in the sample as a whole.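 In brief: 96-well plates, 48 h treatment, single concentration, percent growth endpoint.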 Calls of active or inactive are those of the source. Rule for the calls: active = growth percent below 10; inactive = the rest.
# System: EKVX NSCLC
# Assay: NCI-60 one-dose screen, 48 h (100 = growth as untreated, 0 = no growth, -100 = all killed)
# Conditions: 10 µM
row,SMILES,growth
1,O=c1oc2ccc(-c3ccc(F)cc3F)cc2c(=O)n1-c1ccc(F)c(Cl)c1,-9.05% (active)
2,CCN1CCN(c2ccc(NC(=O)Nc3ccc(-c4cc(C(=O)NC(C)C)c5ncccc5n4)cc3)cc2C(F)(F)F)CC1,-91.5% (active)
3,COC(=O)C(Cc1ccc(O)c(O)c1)NC(=O)C(CSC/C=C(\C)CCCC(C)CCCC(C)CCCC(C)C)NC(C)=O (configuration not stated),47% (inactive)
4,CN1CCN(c2ccc(Nc3nc(NCCCNC(=O)c4ccc(Cl)cc4)c4sccc4n3)cc2)CC1,88.3% (inactive)
5,CCCCCCCCCCCCCCCCCCCC(=O)NCCc1c[nH]c2ccc(O)cc12,101% (inactive)
6,CCCCCc1ccc(S(=O)(=O)N(C(C)=O)c2cc(-c3csc(N(C)C(C)=O)n3)ccc2N2CCN(C)CC2)cc1,62.7% (inactive)
7,COc1ccc2[nH]c(O)c(N=NC(=O)COc3ccc(NC(=O)Nc4ccc(Cl)cc4)cc3)c2c1,84.8% (inactive)
8,CCCCCCCCCCCCCCCCCCCC(=O)NCCc1c[nH]c2ccc(OC(=O)NOCCOCCOCCOCCOCCOCCOCCOCCOCCOCCOCCOCCOCCOCCOCCOCCOCCOCCOCCOCCOCCOCCOC)cc12,35.6% (inactive)
9,CC1(C)CC[C@]2(C(=O)N3CCOCC3)CC[C@]3(C)C(=CC[C@@H]4[C@@]5(C)CC[C@H](NCO)C(C)(C)[C@@H]5CC[C@]43C)[C@H]2C1,-87.8% (active)
10,Cc1ccc(-c2cc(C(=O)N=Nc3c(O)[nH]c4ccc(Br)cc34)c3ccccc3n2)cc1,60.6% (inactive)
11,CCC(C)S(=O)(=O)c1oc(-c2ccc(C)cc2)nc1S(=O)(=O)c1ccccc1 (configuration not stated),-61% (active)
12,CCCCCc1ccc(S(=O)(=O)Nc2cc(-c3csc(N(C)C(C)=O)n3)ccc2N2CCN(C)CC2)cc1,65.4% (inactive)
13,C/C(=C\CC/C=C(\C)CC/C=C(\C)CC[C@@H](O)C(C)(C)O)CC/C=C(\C)CC[C@@H](O)C(C)(C)O,34.5% (inactive)
14,CC(C)C(=O)Nc1ccc(C(=O)NC(=S)Nc2ccc(C(=O)O)cc2)cc1,96.6% (inactive)
15,CN1CCN(c2ccc(Nc3nc(N4CCN(S(=O)(=O)c5ccc(F)cc5)CC4)c4sccc4n3)cc2)CC1,-89.5% (active)
16,O=C(Cn1cc(CSc2nnc3oc4ccccc4n23)nn1)Nc1ccc(Br)cc1,78.5% (inactive)
17,CC1(C)CC[C@]2(C(=O)NCCCNCCCCNCCCN)CC[C@]3(C)C(=CC[C@@H]4[C@@]5(C)Cc6c([nH]c7ccccc67)C(C)(C)[C@@H]5CC[C@]43C)[C@H]2C1,90.7% (inactive)
18,COc1ccc(CCN2C(=O)/C(=C/c3csc(C#N)n3)SC2=S)cc1,20% (inactive)
19,CC(=O)Nc1nc(-c2ccc(N3CCN(C)CC3)c(NS(=O)(=O)c3ccc(C(F)(F)F)cc3)c2)cs1,72.2% (inactive)
20,O=C(NO)c1ccc(Cn2ccc3c(Nc4ccccc4)ncnc32)cc1,23.6% (inactive)
21,CC(=O)Nc1nc(-c2ccc(N3CCN(C)CC3)c(NS(=O)(=O)c3cccc4c(N(C)C)cccc34)c2)cs1,69.9% (inactive)
22,CCCCCCCCCCCCCCCCCCCC(=O)NCCc1c[nH]c2ccc(OC(=O)CCCC(=O)OCCOOCCOOCCOOCCOOCCOOCCOOCCOOCCOOCCOOCCOOCCOOCCOC)cc12,83.1% (inactive)
23,COC[C@@H](CC(C)C)N=C1NC(=O)/C(=C/c2ccc3ncsc3c2)N1,17.8% (inactive)
24,O=C(NC(=S)N1CCN(c2ncnc3c2cnn3-c2ccccc2)CC1)c1ccc(Cl)cc1,62.7% (inactive)

# System: SN12C renal
# Assay: as above
# Conditions: 10 µM
row,SMILES,growth
1,CN1CCN(c2ccc(Nc3nc(NCCCNC(=O)c4ccc(F)cc4)c4sccc4n3)cc2)CC1,78.8% (inactive)
2,O=C(CS(=O)(=O)c1oc(-c2ccc(Cl)cc2)nc1S(=O)(=O)c1ccc(Cl)cc1)N1CCOCC1,55.3% (inactive)
3,COc1ccc(C(=O)NC(=S)N2CCN(c3ncnc4c3cnn4-c3ccccc3)CC2)cc1,46% (inactive)
4,COc1cccc(COc2ccc(/C=C3\Oc4cc(O)ccc4C3=O)cc2)c1,66.1% (inactive)
5,O=C(O)CCCCCCCCCCN1C(=O)/C(=C/c2cnc(-c3ccc(Cl)cc3)s2)SC1=S,-57.4% (active)
6,COc1cccc(C(N)=Nc2ccc(OCCCCCCn3cncn3)cc2)c1,30.2% (inactive)
7,CN(C)c1cccc2c(S(=O)(=O)Nc3cccc(-c4csc(NC(=O)CCCCCN5CCN(c6cc7c(cc6F)C(=O)N(C6CCC(=O)NC6=O)C7=O)CC5)n4)c3)cccc12 (configuration not stated),85.8% (inactive)
8,Cc1ccc(C(C)C)cc1NC(=O)c1ccccc1O,37.8% (inactive)
9,NC(=Nc1ccc(OCCCCCCCCn2ccnn2)cc1)c1ccccc1,32.3% (inactive)
10,O=c1[nH][nH]c(Nc2ccccc2)c1N=Nc1ccc(F)cc1,79.6% (inactive)
11,COc1ccc2[nH]c(O)c(N=NC(=O)c3cc(-c4ccc(C)cc4)nc4ccccc34)c2c1,92.1% (inactive)
12,CN1C(=O)/C(=C/c2nccs2)SC1=S,75.8% (inactive)
13,CNC(=O)c1cc(-c2ccc(NC(=O)Nc3ccc(C)cc3)cc2)nc2cccnc12,101% (inactive)
14,CC(=O)NNc1ccc2nnc(-c3ccc(Br)cc3)n2n1,105% (inactive)
15,O=c1oc2ccc(-c3ccc(F)cc3F)cc2c(=O)n1-c1ccc(F)c(Cl)c1,-17% (active)
16,CCN1CCN(c2ccc(NC(=O)Nc3ccc(-c4cc(C(=O)NC(C)C)c5ncccc5n4)cc3)cc2C(F)(F)F)CC1,-94.3% (active)
17,COC(=O)C(Cc1ccc(O)c(O)c1)NC(=O)C(CSC/C=C(\C)CCCC(C)CCCC(C)CCCC(C)C)NC(C)=O (configuration not stated),26.3% (inactive)
18,CN1CCN(c2ccc(Nc3nc(NCCCNC(=O)c4ccc(Cl)cc4)c4sccc4n3)cc2)CC1,74.5% (inactive)
19,CCCCCCCCCCCCCCCCCCCC(=O)NCCc1c[nH]c2ccc(O)cc12,84.9% (inactive)

row,SMILES,growth
1,CCCCCc1ccc(S(=O)(=O)N(C(C)=O)c2cc(-c3csc(N(C)C(C)=O)n3)ccc2N2CCN(C)CC2)cc1,21.2% (inactive)
2,COc1ccc2[nH]c(O)c(N=NC(=O)COc3ccc(NC(=O)Nc4ccc(Cl)cc4)cc3)c2c1,15.9% (inactive)
3,CCCCCCCCCCCCCCCCCCCC(=O)NCCc1c[nH]c2ccc(OC(=O)NOCCOCCOCCOCCOCCOCCOCCOCCOCCOCCOCCOCCOCCOCCOCCOCCOCCOCCOCCOCCOCCOCCOC)cc12,-17.4% (active)
4,CC1(C)CC[C@]2(C(=O)N3CCOCC3)CC[C@]3(C)C(=CC[C@@H]4[C@@]5(C)CC[C@H](NCO)C(C)(C)[C@@H]5CC[C@]43C)[C@H]2C1,-91% (active)
5,Cc1ccc(-c2cc(C(=O)N=Nc3c(O)[nH]c4ccc(Br)cc34)c3ccccc3n2)cc1,48.6% (inactive)
6,CCC(C)S(=O)(=O)c1oc(-c2ccc(C)cc2)nc1S(=O)(=O)c1ccccc1 (configuration not stated),-85.6% (active)
7,CCCCCc1ccc(S(=O)(=O)Nc2cc(-c3csc(N(C)C(C)=O)n3)ccc2N2CCN(C)CC2)cc1,14.1% (inactive)
8,C/C(=C\CC/C=C(\C)CC/C=C(\C)CC[C@@H](O)C(C)(C)O)CC/C=C(\C)CC[C@@H](O)C(C)(C)O,12% (inactive)
9,CC(C)C(=O)Nc1ccc(C(=O)NC(=S)Nc2ccc(C(=O)O)cc2)cc1,96.3% (inactive)
10,CN1CCN(c2ccc(Nc3nc(N4CCN(S(=O)(=O)c5ccc(F)cc5)CC4)c4sccc4n3)cc2)CC1,-86.4% (active)
11,O=C(Cn1cc(CSc2nnc3oc4ccccc4n23)nn1)Nc1ccc(Br)cc1,61.5% (inactive)
12,CC1(C)CC[C@]2(C(=O)NCCCNCCCCNCCCN)CC[C@]3(C)C(=CC[C@@H]4[C@@]5(C)Cc6c([nH]c7ccccc67)C(C)(C)[C@@H]5CC[C@]43C)[C@H]2C1,91.4% (inactive)
13,COc1ccc(CCN2C(=O)/C(=C/c3csc(C#N)n3)SC2=S)cc1,-38.2% (active)
14,CC(=O)Nc1nc(-c2ccc(N3CCN(C)CC3)c(NS(=O)(=O)c3ccc(C(F)(F)F)cc3)c2)cs1,13.7% (inactive)
15,O=C(NO)c1ccc(Cn2ccc3c(Nc4ccccc4)ncnc32)cc1,17.6% (inactive)
16,CC(=O)Nc1nc(-c2ccc(N3CCN(C)CC3)c(NS(=O)(=O)c3cccc4c(N(C)C)cccc34)c2)cs1,75.6% (inactive)
17,CCCCCCCCCCCCCCCCCCCC(=O)NCCc1c[nH]c2ccc(OC(=O)CCCC(=O)OCCOOCCOOCCOOCCOOCCOOCCOOCCOOCCOOCCOOCCOOCCOOCCOC)cc12,17.4% (inactive)
18,COC[C@@H](CC(C)C)N=C1NC(=O)/C(=C/c2ccc3ncsc3c2)N1,13.6% (inactive)
19,O=C(NC(=S)N1CCN(c2ncnc3c2cnn3-c2ccccc2)CC1)c1ccc(Cl)cc1,28.3% (inactive)
